PNC assembly inh = High Content Assay for Compounds that inhibit the Assembly of the Perinucleolar Compartment; PC3M PTB-GFP, PNC prevalence imaging, 16 h; stronger effect = lower value; activity change (PNC), negative = inhibition, % at 10 µM; AID 2417, 2010; actives 3.1% (n = 140,000);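 active = readout at or below -70, meaning at least 70% loss of cells showing the perinucleolar compartment, a nuclear body marking cancer cells; inconclusive = readout between -30 and a set limit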
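Read-out is percentage of cells bearing a perinucleolar compartment, from automated 20x imaging of fixed, Hoechst-stained PC3M PTB-GFP cells. Cells were seeded 4 h, then exposed 16 h to compound (23 nl of library stock) in duplicate plates.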
IMPase Li cell = qHTS Assay for Identifying the Cell-Membrane Permeable IMPase Inhibitors: Potentiation with Lithium. Potency, µM (doses to about 59.4 µM), hits mostly inhibitors. AID 1457, 2008. CHO-M1 cells, IP1 TR-FRET (IP-One), carbachol + lithium. actives 0.35% (n = 210,000);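 also: IP1 builds up when IMPase is blocked and the TR-FRET signal falls; nearly all actives have a fitted effect of over 50% in size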
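CHO cells stably expressing M1 receptor (2000/well) were cultured 16–30 h, then exposed to compounds with a small lithium addition for 30 min at 37C. IP1 was measured by TR-FRET competition; AC50 from Hill fits.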
15-hLO-2 inh = qHTS Assay for Inhibitors of 15-hLO-2 (15-human lipoxygenase 2); Potency, µM (top dose mostly 57.1 µM), actives largely listed as inhibitors; AID 881, 2007; Polyunsaturated fatty acid lipoxygenase ALOX15B (Homo sapiens), O15296; purified 15hLO-2, xylenol orange hydroperoxide absorbance; actives 0.56% (n = 110,000); also: nearly all actives have a fitted effect of over 60% in size
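Screening format was qHTS against 50 nM purified 15hLO-2 in Hepes pH 7.5 with detergent. Activity follows hydroperoxide formation from 45 uM arachidonic acid, measured as 573:405 nm absorbance ratio of the ferric-xylenol orange complex.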
12-hLO inh = qHTS Assay for Inhibitors of 12-hLO (12-human lipoxygenase). actives 0.12% (n = 150,000). purified 12-hLO, xylenol orange hydroperoxide absorbance. Polyunsaturated fatty acid lipoxygenase ALOX12 (Homo sapiens), P18054. Potency, µM (titrated, usually from 57.1 µM), most hits filed as inhibitors; also: nearly all actives have a fitted effect of over 55% in size
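Purified human 12hLO (150 nM), preincubated 15 min with compound, then 40 uM arachidonic acid for 30 min, room temperature, Hepes pH 7.0 with 0.01% Triton X-100. Hydroperoxide detected by ferrous iron/xylenol orange; 573/405 nm absorbance ratio gives reaction progress.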
IMPase inh = qHTS Assay for Identifying the Cell-Membrane Permeable IMPase Inhibitors | inhibition (IP1 accumulation), % at 46.1 µM | 120,000 tested, under 10 active | AID 901, 2007 | Inositol monophosphatase 1 (Rattus norvegicus), P97697 | CHO-M1 cells, IP1 accumulation, HTRF TR-FRET ratio; active = well fitted curve in the direction sought with a large enough effect in the signal ratio, not every such curve was filed as active; inconclusive = small, poorly fitted or top-dose-only effect, or a change in a side signal; inactive = no such curve, though single readings can be large or run the other way; the % refers to the signal ratio;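 also: cells stimulated with carbachol in lithium chloride buffer; higher means more IMPase inhibition seen as more IP1 and lower FRET ratio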
Target sequence (P97697 whole entry, looked up): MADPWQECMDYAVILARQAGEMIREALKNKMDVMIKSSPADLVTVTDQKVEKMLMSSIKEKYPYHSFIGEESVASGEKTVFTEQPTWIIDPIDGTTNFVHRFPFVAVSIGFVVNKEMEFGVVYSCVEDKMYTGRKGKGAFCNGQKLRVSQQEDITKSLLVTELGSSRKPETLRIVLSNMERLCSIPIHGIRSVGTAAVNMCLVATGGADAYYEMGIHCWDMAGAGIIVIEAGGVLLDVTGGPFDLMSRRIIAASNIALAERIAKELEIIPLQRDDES
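In this qHTS, compounds (final up to 46 uM) act on CHO-M1 cells that are then activated through the M1 receptor with carbachol, in pH 7.4 buffer containing 50 mM LiCl, for 30 min. IP1 accumulation is quantified by the IP-One immunoassay.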
A number is an active result; [ ] = remark or other dose. This is one part of a sample in which hits are shown more often than they occur. Unless noted, calls follow the shape of the dose curve; as a rule, active = well fitted curve in the direction sought with a large enough effect; inconclusive = small, poorly fitted or top-dose-only effect, or another doubt; inactive = no such curve, though single readings can be large; an effect the other way counts as inactive or inconclusive.

For O=C(c1ccco1)N1CCN(CC(O)Cn2c3ccccc3c3ccccc32)CC1 (stereo not given) the results were PNC assembly inh -87, IMPase Li cell inactive, 15-hLO-2 inh inactive, 12-hLO inh inactive and IMPase inh inactive.
Screening Cc1cccc(N(CC(N)=O)C2SC(=O)NC2=O)c1 (stereo not given) returned PNC assembly inh -100, IMPase Li cell inactive, 12-hLO inh inactive and IMPase inh inactive.
`CN1CCN(c2ncc3nc(-c4cccs4)c(=O)n(Cc4ccc(F)cc4)c3n2)CC1` gave IMPase Li cell inconclusive and 15-hLO-2 inh inactive.
`CC(N1CCOC1=O)S(=O)(=O)c1ccccc1` (stereo not given) gave PNC assembly inh -110.2, IMPase Li cell inactive, 15-hLO-2 inh inconclusive, 12-hLO inh inactive and IMPase inh inactive.
For COC(=O)C1C(=O)C2=C(CC1C)NC(C)=C(C(=O)OC1CCCCC1)C2c1ccc(N(C)C)cc1 (stereo not given) the results were PNC assembly inh -100, IMPase Li cell inactive, 12-hLO inh inactive and IMPase inh inactive.
For COc1ccc(C(=O)/C=C/C(=O)N(Cc2ccccc2)C(C(=O)NC2CCCCC2)c2ccncc2)c(O)c1 (stereo not given) the results were PNC assembly inh -86, IMPase Li cell inactive and 12-hLO inh inactive.
`CCC(=O)N1C2=C(c3ccccc3[C@@H]1CC(=O)Nc1ccc3ccccc3c1)[C@@H]1C(=O)N(c3ccccc3)C(=O)[C@@H]1[C@H](C)C2` gave IMPase Li cell inactive and 12-hLO inh inactive[11.4 µM].
COc1ccc2c(CC(=O)Nc3ccc(OC)c(NS(=O)(=O)c4ccc(F)cc4)c3)coc2c1 was read as PNC assembly inh -126.8, IMPase Li cell inactive, 15-hLO-2 inh inactive, 12-hLO inh inactive and IMPase inh inactive.
O=C(Nc1cccc(Cl)c1)N1CCN(Cc2ccccc2)CC1 was read as PNC assembly inh -96, IMPase Li cell inactive, 15-hLO-2 inh inactive, 12-hLO inh inactive and IMPase inh inconclusive.
For Cc1ccc(C(=O)N2CCN(c3ccc(NC(=O)c4ccc(Br)o4)cc3)CC2)cc1 the results were PNC assembly inh inactive, IMPase Li cell inactive, 15-hLO-2 inh inactive, 12-hLO inh inactive and IMPase inh inactive.
`N#Cc1cc2c(nc1SCC(N)=O)CCCCC2` gave PNC assembly inh inactive, IMPase Li cell inactive, 15-hLO-2 inh inactive, 12-hLO inh inactive and IMPase inh inactive.
`C=CCN1C(=O)C2(/C(=C(\O)c3ccc4c(c3)OCCO4)C(=O)C(=O)N2CCCOC)c2ccccc21` (stereo not given) gave PNC assembly inh -96.4, IMPase Li cell inactive, 15-hLO-2 inh inactive, 12-hLO inh inactive and IMPase inh inactive.
Screening COc1cc2c(cc1O)[C@@H](c1cc(O)c(O)c(OC)c1)[C@@](O)(C(=O)O)[C@@H](CO)[C@@H]2O returned IMPase Li cell inactive, 15-hLO-2 inh inactive[11.4 µM] and 12-hLO inh inactive[11.4 µM].
For COCCNC(=O)COc1ccc(Br)cc1Cl the results were PNC assembly inh inactive, IMPase Li cell inactive, 15-hLO-2 inh inactive, 12-hLO inh inactive and IMPase inh inactive.
For CCC(=O)Nc1nonc1-c1nc2ccccc2n1Cc1ccccc1 the results were PNC assembly inh inconclusive, IMPase Li cell inactive, 15-hLO-2 inh inactive, 12-hLO inh inactive and IMPase inh inactive.
Screening CCC(C)n1c(SCc2ccc([N+](=O)[O-])cc2)nc2ccsc2c1=O (stereo not given) returned PNC assembly inh -119, IMPase Li cell inactive, 12-hLO inh inactive and IMPase inh inactive.
Screening c1ccc(Nc2ncnc3ccc(-c4cccnc4)cc23)cc1 returned IMPase Li cell inactive, 15-hLO-2 inh inactive and 12-hLO inh inactive.
CCN(CC)S(=O)(=O)c1ccc(F)c(C(=O)NCCCN2CCOCC2)c1 was read as PNC assembly inh -117, IMPase Li cell inactive, 15-hLO-2 inh inactive, 12-hLO inh inactive and IMPase inh inactive.
CCCCCC1CC(CC(C)C(=O)Nc2nncs2)C(=O)O1 (stereo not given) was read as PNC assembly inh inactive, IMPase Li cell inactive, 12-hLO inh inactive and IMPase inh inactive.
For Cc1ccc(CN(c2ccc(C(=O)N3CCCC3)cc2)S(C)(=O)=O)cc1 the results were PNC assembly inh -83, IMPase Li cell inactive, 15-hLO-2 inh inactive, 12-hLO inh inactive and IMPase inh inactive.
O=C(Nc1ccc2ccccc2c1)[C@@H]1C[C@H]1[C@@H](NP(=O)(c1ccccc1)c1ccccc1)c1ccccc1 was read as PNC assembly inh -119, IMPase Li cell inactive, 15-hLO-2 inh inactive and 12-hLO inh inactive.
`Nc1c(N2CCCCC2)c(=O)[nH]c(=O)n1-c1ccccc1` gave PNC assembly inh -84, IMPase Li cell inactive, 15-hLO-2 inh inactive, 12-hLO inh inactive and IMPase inh inactive.
COc1ccc(CNC(=O)C2COc3ccccc3O2)cc1 (stereo not given) was read as PNC assembly inh -100.5, IMPase Li cell inactive, 12-hLO inh inactive and IMPase inh inactive.
Screening CC(/C=N/n1c(-c2ccc(Cl)cc2)n[nH]c1=S)=C\c1ccco1 returned PNC assembly inh inconclusive, 12-hLO inh inactive and IMPase inh inactive.
O=C[C@@H]1CCCN1C(=O)[C@@H]1CCCN1C(=O)OCc1ccccc1 was read as IMPase Li cell inactive.
`Cn1cccc1C(=O)C(=O)Nc1ccc(Cl)cc1` gave PNC assembly inh inactive, IMPase Li cell inactive, 15-hLO-2 inh inactive, 12-hLO inh inactive and IMPase inh inactive.
CC1CCC(C(C)C)C(OP(=O)(c2ccc(N(C)C)cc2)C(O)c2cccnc2)C1 (stereo not given) was read as PNC assembly inh -113.8, IMPase Li cell inactive and 12-hLO inh inactive.
CCC(=O)C(C(=O)OC)[C@H](CCc1ccccc1)NC(=O)OC (stereo not given in full) was read as IMPase Li cell inactive and 12-hLO inh inactive.
COc1ccc(C(=O)N2CCC3(CCCN(Cc4ccccc4OC)C3)CC2)cc1 was read as IMPase Li cell inactive, 15-hLO-2 inh inactive and 12-hLO inh inactive.
Screening O=C(O)C1CC(C2CCCCN2)CN2CCCCC12 (stereo not given) returned IMPase Li cell inactive, 15-hLO-2 inh inactive and 12-hLO inh inactive.
For COc1ccc(C2C=C(c3ccc(Cl)cc3)Nc3nc(-c4ccc(Cl)cc4)nn32)cc1 (stereo not given) the results were IMPase inh inactive.
O=C(CSc1ncnc2c1oc1ccccc12)c1cccs1 was read as PNC assembly inh inactive, IMPase Li cell 13µM, 15-hLO-2 inh inactive, 12-hLO inh inactive and IMPase inh inconclusive.
CCc1ccc(N2CC(C(=O)OCC(=O)NC3CCS(=O)(=O)C3)CC2=O)cc1 (stereo not given) was read as PNC assembly inh -100, IMPase Li cell inactive, 12-hLO inh inactive and IMPase inh inactive.
`N#Cc1cc2c([nH]c1=S)CCCCCC2` gave PNC assembly inh inactive, IMPase Li cell inactive, 15-hLO-2 inh 25µM, 12-hLO inh inconclusive and IMPase inh inactive.
